The values that follow come from PubChem BioAssay AID1851 (National Center for Advancing Translational Sciences (NCATS), 2009).

Values joined by “and” are separate entries in the source; they are usually repeats but may differ in a detail not shown here. Equal values may be shown once. The campaign covered roughly 16,000 compounds. About 5,700 (36%) were called active. Not shown: some 24% with an inconclusive outcome. This is one part of the list. Unmarked numbers belong to inactive results. Calls follow the shape of the dose curve; as a rule, active = well fitted curve in the direction sought with a large enough effect; inconclusive = small, poorly fitted or top-dose-only effect, or effect the other way; inactive = no such curve, though single readings can be large or run the other way.
% is scaled to controls: 0 for no effect and ±100 for the full control effect.

Sequence of Cytochrome P450 1A2 (Homo sapiens) (P05177 whole entry, looked up): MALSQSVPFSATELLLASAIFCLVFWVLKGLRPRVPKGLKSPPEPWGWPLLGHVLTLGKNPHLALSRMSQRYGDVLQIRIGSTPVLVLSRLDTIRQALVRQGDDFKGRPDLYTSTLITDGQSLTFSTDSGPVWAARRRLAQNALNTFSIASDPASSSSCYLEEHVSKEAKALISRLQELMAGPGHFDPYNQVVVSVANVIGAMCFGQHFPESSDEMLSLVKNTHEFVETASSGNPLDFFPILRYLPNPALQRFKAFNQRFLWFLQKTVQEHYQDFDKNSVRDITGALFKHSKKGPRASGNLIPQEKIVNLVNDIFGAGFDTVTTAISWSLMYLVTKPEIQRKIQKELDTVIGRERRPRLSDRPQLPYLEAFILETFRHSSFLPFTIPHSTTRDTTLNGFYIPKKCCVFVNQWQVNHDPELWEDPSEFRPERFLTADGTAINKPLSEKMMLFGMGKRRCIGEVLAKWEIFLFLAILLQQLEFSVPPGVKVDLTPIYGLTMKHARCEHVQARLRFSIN

The assay concerns the target Cytochrome P450 1A2 (Homo sapiens) (UniProt P05177). As to the kind of experiment: Cytochrome panel assay with activity outcomes. The settings on record: recombinant CYP, pro-luciferin dealkylation, luminescence, p450-cyp1a2; series mostly up to 57.1 µM.
In general, AC50 refers to the midpoint of the concentration-response curve, whichever way the signal moves. Consider `Cn1c(=O)[nH]c(=O)c2c1nc(CN(Cc1ccccc1)Cc1ccccc1)n2CCN1CCOCC1`, for which the AC50 result was “inactive”.
On the same count and under the same terms, the entry for `Cc1ccc(NC(=O)NNC(=O)C2CC(c3cccnc3)=NO2)cc1` (centres undefined) is “inactive”; for `Cn1c(=O)cnc2cnc(Nc3ccccc3)nc21` it is 2 µM (active); for `O=c1c(-c2ccc(F)cc2)nc2cnc(N3CCNCC3)nc2n1Cc1cccs1` it is 10 µM (active).
The same measure, in the same setting: the figure for `COc1ncc2ncc(=O)n(C[C@H]3CCCO3)c2n1` is 15.8 µM (active); for `O=c1cnc2cnc(Oc3ccccc3)nc2n1Cc1ccc(F)cc1` it is 15.8 µM (active).
The same measure, in the same setting: the entry for `CS(=O)(=O)N1CCC2(CC1)CN(C(c1ccccc1)c1ccccc1)C2` is “inactive”.
Regarding `CC(C)N=c1cc2n(-c3ccc(Cl)cc3)c3ccccc3nc-2cc1Nc1ccc(Cl)cc1`, the AC50 result is “inactive”.
Regarding `CC(C)N=C(Nc1ccc(Cl)cc1)c1cccnc1`, the AC50 result was “inactive”.
Same read-out and setting: the figure for `c1cncc(-c2ccc3ncnc(NCCN4CCOCC4)c3c2)c1` is 1 µM (active); for `CC(C)[C@@H]1NC(=O)[C@H](CCCCN)NC(=O)[C@H](Cc2c[nH]c3ccccc23)NC(=O)[C@H](Cc2ccc(O)cc2)NC(=O)[C@H](C)N(C)C(=O)[C@H](Cc2ccccc2)NC1=O` it is “inactive”; for `CN(C)c1ccc(-c2nc(N(C)C)c3ccccc3n2)cc1` it is 0.251 µM (active).
On the same count and under the same terms, the figure for `O=C(Cc1ccccc1)N/N=C/c1ccccc1OCc1ccc(Cl)cc1` is 2.24 µM (active).
Still for that read-out and setting: the entry for `O=C(Cn1cccc1)NC1CCCCCC1` is “inactive”.
As for `c1ccc(CNc2cc(-c3ccoc3)ncn2)cc1`, the concentration at half-maximal activity (AC50) was 25.1 µM (active).
The same measure, in the same setting: the entry for `COc1ccc(NC(=O)/C(=C\c2cc(OC)c(OC)cc2[N+](=O)[O-])NC(=O)c2ccccc2)cc1` is “inactive”; for `COc1ccc(NC(=O)c2ncn[nH]2)cc1` it is 11.2 µM (active).
Same read-out and setting: the entry for `CCCn1nc2cc(C(=O)NC3CCCc4ccccc43)ccc2c1OCC` (centres undefined) is “inactive”; for `O=C(Nc1cccc(F)c1)N1CCC2(CC1)CCN(C(=O)c1csnn1)CC2` it is “inactive”; for `Cc1ccc(C(=O)N/C(=C\c2ccc([N+](=O)[O-])cc2)C(=O)NCCc2ccccc2)cc1` it is “inactive”.
Same read-out and setting: the figure for `Cc1n[nH]c(C)c1N=Nc1cc(Cl)ccc1Cl` is 0.178 µM (active).
For the compound `NCCCNCCCCNCCCN`, the AC50 result is “inactive”.
On the same count and under the same terms, the figure for `O=C(CSc1nc2ccccc2s1)N1c2ccccc2Sc2ccccc21` is 0.708 µM (active).
The same measure, in the same setting: the figure for `Cc1cnc(CNc2ccnc(-c3ccccc3C)n2)cn1` is 12.6 µM (active).
Turning to `CN(C)C[C@H]1CCC2=C(C1=O)C(c1ccc(Cl)c(Cl)c1)C1=C(CC[C@H](CN(C)C)C1=O)O2`, the activity, negative = inhibition is -2.04% [at 2.29 µM].
Same read-out and setting: the figure for `COc1ccc(Cl)cc1C(=O)NCCc1ccc(S(=O)(=O)NC(=O)NC2CCCCC2)cc1` is -2.36% [at 25.6 µM].
`COc1ccc(/C=C(/C(=O)Nc2ccccc2C(=O)NC(C)C)c2ccccc2)cc1`: the half-maximal activity concentration (AC50) was 15.8 µM (active).
For `COCCCN1C(=O)C(=O)/C(=C(/O)c2ccc(OC(C)C)c(C)c2)C1c1ccncc1` (centres undefined), the activity, negative = inhibition was 15.5% [at 11.4 µM].
`COCC(=O)N1CCC2(CCCN(c3cccc(-c4ccccc4)c3)C2)CC1`: the half-maximal activity concentration (AC50) is 15.8 µM (active).
For the compound `COc1cccc(Cn2c(=O)cnc3cnc(OCc4ccccc4)nc32)c1`, the concentration at half-maximal activity (AC50) was 12.6 µM (active).
The same measure, in the same setting: the figure for `COc1ccc(-n2c(=O)c(-c3cccc(Cl)c3)nc3cncnc32)cc1` is 1 µM (active); for `O=c1c2ccccc2c(-c2ccc(Br)cc2)nn1Cc1ccccc1` it is 2.82 µM (active); for `O=S(=O)(N/N=C/c1ccc2c(c1)OCCO2)c1ccc(Cl)cc1` it is 11.2 µM (active).
Regarding `Cc1ccc(S(=O)(=O)NC(=O)NN2C[C@H]3CCC[C@@H]3C2)cc1`, the activity, negative = inhibition was -0.685% [at 25.6 µM].
Regarding `CC(=O)OC[C@@H]1O[C@@H](O/N=C2/C[C@@H](O)[C@@H](O)[C@@H]3[C@@H]4C(=O)N(C5CCCCC5)C(=O)[C@H]4CC[C@H]23)[C@H](OC(C)=O)[C@H](OC(C)=O)[C@@H]1OC(C)=O`, the activity, negative = inhibition is -1.1% [at 11.4 µM].
Consider `O=C1[C@H]2[C@H]3[C@H](O)[C@H](O)C/C(=N/OCc4ccccc4)[C@H]3CC[C@@H]2C(=O)N1Cc1ccc2c(c1)OCO2`, for which the activity, negative = inhibition was -4.06% [at 11.4 µM].
`O=c1cc(N2CCOCC2)oc2c(-c3ccccc3)cccc12`: the AC50 is 1.58 µM (active) and 200 nM (active).
Turning to `COc1cc(Br)c(C(C)NC(=O)c2cccc(Br)c2)cc1OC` (centres undefined), the AC50 was 12.6 µM (active).
With `CN1CCN(c2ncnc3ccc(-c4ccccc4Cl)cc23)CC1`, the AC50 is 1.58 µM (active).
The same measure, in the same setting: the entry for `CC(=O)Nc1ccc(S(=O)(=O)NCC2CCC(C(=O)NCCC(C)C)CC2)cc1` (centres undefined) is “inactive”.
Take `O=C(Nc1ccccc1)N1CC2(CCN(C(=O)c3cc(C(F)(F)F)cc(C(F)(F)F)c3)CC2)C1`: the AC50 entry is “inactive”.
On the same count and under the same terms, the figure for `CCc1ccc(C2=Nn3c(nnc3-c3cccs3)SC2)cc1` is 3.55 µM (active).
Turning to `COc1ccccc1-c1cncnc1NCCc1cnc[nH]1`, the half-maximal activity concentration (AC50) is 1.26 µM (active).
`NC(=NCc1ccc(Cl)c(Cl)c1)NC(=O)c1nc(Cl)c(N)nc1N`: the AC50 is 10 µM (active).
Regarding `CC(C)OC(=O)c1nnn(-c2nonc2N)c1CSc1ccccn1`, the concentration at half-maximal activity (AC50) is 1.78 µM (active).
Regarding `Cc1ccc(C(=O)N/N=C/c2ccc([N+](=O)[O-])s2)cc1`, the AC50 is 2.82 µM (active).
Still for that read-out and setting: the entry for `CCOC(=O)N1CCC(NC(=O)C2CCN(S(=O)(=O)N3CCCC3)CC2)CC1` is “inactive”; for `COCCNC(=O)c1cn(Cc2c(F)cccc2Cl)nn1` it is “inactive”.
The same measure, in the same setting: the figure for `c1nc(NC2CC2)c2cc(-c3ccoc3)ccc2n1` is 0.794 µM (active).
On to `CC1=C(CC(=O)O)c2cc(F)ccc2/C1=C\c1ccc(S(C)(=O)=O)cc1`, for which the AC50 was 12.6 µM (active).
For `Cc1cc(=O)[nH]c2ccccc12`, the AC50 was 15.8 µM (active).
On the same count and under the same terms, the entry for `CN(Cc1ccccc1)S(=O)(=O)c1ccc(OCC(=O)N2CCOCC2)cc1` is “inactive”; for `Cn1c(C(F)(F)F)nc2c(=O)oc3ccccc3c21` it is 0.158 µM (active).
As to `COc1nc(Oc2ccc(/C=N/O)cc2)nc(N(C)C)n1`, the AC50 was 0.447 µM (active).
On the same count and under the same terms, the entry for `O=C(NCC1COc2ccccc2O1)C1C2C=CC3(CN(Cc4cccs4)C(=O)C13)O2` (centres undefined) is “inactive”; for `c1ccc2c(NCCN3CCOCC3)nc(-c3ccoc3)nc2c1` it is 5.01 µM (active); for `COc1cc(C2C(C(=O)OCCC#N)=C(C)NC3=C2S(=O)(=O)c2ccccc23)cc(OC)c1OC` (centres undefined) it is “inactive”.
Turning to `O=C(O)[C@@H](O)[C@@H](O)[C@@H](O[C@H]1O[C@@H](CO)[C@@H](O)[C@@H](O)[C@@H]1O)[C@@H](O)CO`, the activity, negative = inhibition is -1.8% [at 25.6 µM].
`CC(=O)OC[C@@H]1O[C@@H](O/N=C2/C[C@@H](O)[C@@H](O)[C@@H]3[C@@H]4C(=O)N(C(C)(C)C)C(=O)[C@H]4CC[C@H]23)[C@H](OC(C)=O)[C@H](OC(C)=O)[C@@H]1OC(C)=O`: the activity, negative = inhibition was -2.28% [at 11.4 µM].
Turning to `CO[C@H]1COC(=O)C/C=C\[C@H](C)COC(=O)[C@@H](C)NC(=O)C/C=C\[C@@H]1C`, the activity, negative = inhibition was -2.38% [at 11.4 µM].
As for `CCOC(=O)C(C)CC(C)C(=O)N1CCOCCN(C(=O)C(C)CC(C)C(=O)OCC)CCOCC1` (centres undefined), the AC50 entry is “inactive”.
The same measure, in the same setting: the figure for `COc1ccc2[nH]cc(CCNc3ncncc3-c3ccccc3OC)c2c1` is 2.51 µM (active); for `Nc1ncnc2c1cnn2-c1ccccc1` it is 6.31 µM (active).
The same measure, in the same setting: the entry for `C[C@@]12CC3CC(N)(C1)C[C@@](C)(C3)C2` is “inactive”; for `CC1(C)C(=O)NC2=C1C(=O)C(=O)c1ccccc12` it is 3.16 µM (active).
Still for that read-out and setting: the entry for `CCCCCCCCOC1OC(CO)C(O)C(O)C1NC(C)=O` (centres undefined) is “inactive”; for `COc1ccc(CNC(C)(C)C)cc1Cl` it is “inactive”.
`CS(=O)(=O)N1CCC2(CCCN(C(c3ccccc3)c3ccccc3)C2)CC1`: the AC50 entry was “inactive”.
Regarding `COc1nc(C)nc(Cl)c1NC1=NCCN1`, the AC50 entry was “inactive”.
As for `COc1cc2c(cc1NC(=O)Nc1ccccc1)oc1ccccc12`, the AC50 was 2 µM (active).
Still for that read-out and setting: the entry for `CCc1ccc(C(=O)COC(=O)c2cccc(N3C(=O)c4c(C)nc5ccccc5c4C3=O)c2)cc1` is “inactive”.
Same read-out and setting: the figure for `O=C(CCN1C(=O)c2ccccc2C1=O)Oc1ccc2ccccc2c1` is 17.8 µM (active); for `CCCN[C@@H](C)C(=O)Nc1ccccc1C` it is “inactive”; for `CC(Sc1nnc(Cc2cccs2)n1C1CCCCC1)C(N)=O` (centres undefined) it is “inactive”.
Still for that read-out and setting: the entry for `Cc1noc(C)c1C(=O)N1CCC[C@@]2(CCN(Cc3ccccc3)C2)C1` is “inactive”.
Regarding `O=C1COC(c2ccccc2O)=NN1CCCN1CCCC1`, the activity, negative = inhibition is -13.6% [at 11.4 µM].
Same read-out and setting: the figure for `Cc1ccc(S(=O)(=O)N[C@H]2COC(=O)C/C=C\[C@@H](C)[C@H](NS(=O)(=O)c3ccc(C)cc3)COC(=O)[C@H](C)NC(=O)C/C=C\[C@H]2C)cc1` is -1.96% [at 11.4 µM].
As to `CCOC(=O)CSc1cc(=O)n(C)c2cc(Cl)ccc12`, the AC50 is 1.26 µM (active).
As to `CC(NC(=O)Cn1cnc([N+](=O)[O-])n1)c1ccccc1` (centres undefined), the AC50 result was “inactive”.
In the case of `Nc1nc2c(c(=O)[nH]1)N(C=O)[C@H](CNc1ccc(C(=O)N[C@@H](CCC(=O)O)C(=O)O)cc1)CN2`, the activity, negative = inhibition is -1.33% [at 25.6 µM].
As for `CC[C@@H]1CC(=O)N(SC[C@H](N)C(=O)O)C1=O`, the activity, negative = inhibition was -14.7% [at 11.4 µM].
Turning to `CC(C)(C)c1nnc(NC(=O)NS(=O)(=O)c2ccccc2)s1`, the AC50 entry is “inactive”.
Still for that read-out and setting: the figure for `Cc1cc(Br)ccc1NCc1ccccn1` is 1.12 µM (active); for `Oc1cc(O)c2c(c1)O[C@H](c1ccc(O)c(O)c1)[C@H](O)C2` it is “inactive”.
On the same count and under the same terms, the figure for `CCn1c(COc2ccc(OC)cc2)nc2ccccc21` is 14.1 µM (active); for `C#CCn1c(S(=O)(=O)Cc2ccc(OC)cc2)nc(-c2ccccc2)c1-c1ccccc1` it is “inactive”; for `CCCN1CCN(C(=O)CN2C(=O)CC(C)(C)S(=O)(=O)c3ccccc32)CC1` it is “inactive”.
On the same count and under the same terms, the entry for `NS(=O)(=O)c1cc2c(cc1Cl)N[C@@H](CC1CCCC1)NS2(=O)=O` is “inactive”; for `c1ccc(-c2nnc(SCCC3OCCCO3)o2)cc1` it is 1.78 µM (active).
